The record followed here is the supplement of paper PMC8728848.

This excerpt belongs to a sample that is enriched for the strongest signals.

What all share (experiment): glycan array binding signal (z-score within array); higher = stronger binding
What all share (details): glycan notation: IUPAC condensed, linker removed

Assay [1] has as its target Fuc(a1-2)[Gal(a1-3)]Gal(b1-4)Glc. The essentials: (§1)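 Arrays were curated from the Consortium for Functional Glycomics database, 3228 in total, and kept only where the protein sequence was available. Binding is expressed as a within-array Z-score. This score was averaged across arrays of the same protein sequence at different concentrations or buffers and across linkers, and negative values can be read as non-binding.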

Assay [2] has as its target Fuc(a1-3)GlcNAc. The essentials:
as §1

The target of assay [3] is Fuc(a1-3)[GalNAc(b1-4)]GlcNAc. A digest of the protocol:
as §1

Assay [4] concerns the target Gal(a1-3)GalNAc. A digest of the protocol: as §1
Assay [5] addresses Gal(b1-3)GalNAc. A digest of the protocol: as §1
For assay [6], the target named is Gal(b1-3)GalNAc(b1-4)[Neu5Ac(a2-3)]Gal(b1-4)Glc. A digest of the protocol:
as §1

Assay [7] concerns the target Gal(b1-3)GlcNAc(b1-3)Gal(b1-4)GlcNAc. The essentials: as §1
Assay [8] deals with Gal(b1-3)[Fuc(a1-4)]GlcNAc. A digest of the protocol: as §1
In assay [9] the target is Gal3S(b1-3)GalNAc. A digest of the protocol:
as §1

Assay [10] has as its target Gal6S(b1-4)GlcNAc. The essentials: as §1
In assay [11] the target is GalNAc(b1-4)GlcNAc(b1-2)Man(a1-3)[GalNAc(b1-4)GlcNAc(b1-2)Man(a1-6)]Man(b1-4)GlcNAc(b1-4)GlcNAc. The essentials:
as §1

Assay [12] deals with GlcA(b1-6)Gal. A digest of the protocol: as §1
The target of assay [13] is GlcNAc(a1-4)Gal(b1-4)GlcNAc(b1-3)Gal(b1-4)Glc. A digest of the protocol:
as §1

Assay [14] concerns the target GlcNAc(b1-2)Man(a1-3)[GlcNAc(b1-2)Man(a1-6)]Man(b1-4)GlcNAc(b1-4)[Fuc(a1-6)]GlcNAc. The essentials:
as §1

For assay [15], the target named is GlcNAc(b1-3)Gal(b1-4)GlcNAc(b1-3)Gal(b1-4)GlcNAc. A digest of the protocol:
as §1

Assay [16] concerns the target GlcNAc(b1-4)GlcNAc(b1-4)GlcNAc(b1-4)GlcNAc(b1-4)GlcNAc. The essentials:
as §1

The target in assay [17] is Kdn(a2-3)Gal(b1-3)GalNAc. The essentials: as §1
In assay [18] the target is Man(a1-2)Man(a1-3)[Man(a1-2)Man(a1-6)]Man(a1-6)[Man(a1-2)Man(a1-2)Man(a1-3)]Man(b1-4)GlcNAc(b1-4)GlcNAc. The essentials:
as §1

The target of assay [19] is Man(a1-3)[Man(a1-6)]Man. The essentials: as §1
Assay [20] addresses Neu5Ac(a2-3)Gal(b1-3)GalNAc(b1-3)Gal(a1-4)Gal(b1-4)Glc. A digest of the protocol:
as §1

Assay [21] deals with Neu5Ac(a2-3)Gal(b1-3)[Fuc(a1-4)]GlcNAc(b1-3)Gal(b1-3)[Fuc(a1-4)]GlcNAc. A digest of the protocol:
as §1

In assay [22] the target is Neu5Ac(a2-3)Gal(b1-3)[Neu5Ac(a2-6)]GalNAc. A digest of the protocol:
as §1

The target of assay [23] is Neu5Ac(a2-3)Gal(b1-4)GlcNAc(b1-2)Man(a1-3)[Neu5Ac(a2-6)Gal(b1-4)GlcNAc(b1-2)Man(a1-6)]Man(b1-4)GlcNAc(b1-4)GlcNAc. The essentials: as §1
Assay [24] deals with Neu5Ac(a2-3)Gal(b1-4)GlcNAc(b1-3)Gal(b1-4)GlcNAc. A digest of the protocol: as §1
The target of assay [25] is Neu5Ac(a2-3)Gal(b1-4)GlcNAc6S. A digest of the protocol: as §1
Assay [26] addresses Neu5Ac(a2-3)Gal(b1-4)[Fuc(a1-3)]GlcNAc(b1-6)[Neu5Ac(a2-3)Gal(b1-3)]GalNAc. The essentials: as §1
Assay [27] addresses Neu5Ac(a2-3)Gal6S(b1-4)GlcNAc. A digest of the protocol:
as §1

The target of assay [28] is Neu5Ac(a2-6)Gal(b1-4)GlcNAc(b1-2)Man(a1-6)Man(b1-4)GlcNAc(b1-4)GlcNAc. The essentials: as §1
Assay [29] addresses Neu5Ac(a2-8)Neu5Ac(a2-3)[GalNAc(b1-4)]Gal(b1-4)Glc. The essentials:
as §1

In assay [30] the target is Neu5Ac(a2-8)Neu5Ac(a2-8)Neu5Ac. The essentials: as §1
The target of assay [31] is Fuc(a1-2)[Gal(a1-3)]Gal. The essentials:
as §1

Assay [32] deals with Gal(b1-3)[Neu5Ac(a2-6)]GalNAc. The essentials:
as §1

The target in assay [33] is Gal(b1-4)GlcNAc(b1-6)GalNAc. The essentials: as §1
Assay [34] has as its target Glc(b1-4)Glc. A digest of the protocol: as §1
For assay [35], the target named is GlcNAc(b1-4)[GlcNAc(b1-6)]GalNAc. The essentials:
as §1

For assay [36], the target named is Man(a1-2)Man(a1-6)[Man(a1-3)]Man(a1-6)[Man(a1-2)Man(a1-2)Man(a1-3)]Man(b1-4)GlcNAc(b1-4)GlcNAc. A digest of the protocol:
as §1

Assay [37] deals with Neu5Ac(a2-3)Gal(b1-3)GalNAc. A digest of the protocol: as §1
For assay [38], the target named is Neu5Ac(a2-6)Gal(b1-4)GlcNAc. The essentials:
as §1

Assay [39] concerns the target Neu5Ac(a2-8)Neu5Ac(a2-3)Gal(b1-4)Glc. The essentials:
as §1

The target in assay [40] is Neu5Ac9Ac(a2-6)Gal(b1-4)GlcNAc. A digest of the protocol: as §1

B1: Sialidase (Vibrio cholerae), P37060 (protein)
chain: GAMALFDYNATGDTEFDSPAKQGWMQDNTNNGSGVLTNADGMPAWLVQGIGGRAQWTYSLSTNQHAQASSFGWRMTTEMKVLSGGMITNYYANGTQRVLPIISLDSSGNLVVEFEGQTGRTVLATGTAATEYHKFELVFLPGSNPSASFYFDGKLIRDNIQPTASKQNMIVWGNGSSNTDGVAAYRDIKFEIQGDALNGSMALFDYNATGDTEFDSPAKQGWMQDNTNNGSGVLTNADGMPAWLVQGIGGRAQWTYSLSTNQHAQASSFGWRMTTEMKVLSGGMITNYYANGTQRVLPIISLDSSGNLVVEFEGQTGRTVLATGTAATEYHKFELVFLPGSNPSASFYFDGKLIRDNIQPTASKQNMIVWGNGSSNTDGVAAYRDIKFEIQGDLQALGMALFDYNATGDTEFDSPAKQGWMQDNTNNGSGVLTNADGMPAWLVQGIGGRAQWTYSLSTNQHAQASSFGWRMTTEMKVLSGGMITNYYANGTQRVLPIISLDSSGNLVVEFEGQTGRTVLATGTAATEYHKFELVFLPGSNPSASFYFDGKLIRDNIQPTASKQNMIVWGNGSSNTDGVAAYRDIKFEIQGD
For the molecule B1, the “glycan array binding signal (z-score)” value was -0.115 in assay [1]; -0.622 in assay [2]; -0.6 in assay [3]; -0.472 in assay [4]; -0.469 in assay [5]; 0.396 in assay [6]. In addition, the “glycan array binding signal (z-score)” value in assay [7] is -0.474; in assay [8], -0.364; in assay [9], -0.567; in assay [10], -0.619; in assay [11] it was -0.622; in [12], -0.085. Moreover, the “glycan array binding signal (z-score)” value in assay [13] was -0.574; in assay [14] it was -0.267; in [15] it was 0.631; in [16], -0.605; in [17] it was -0.286; in assay [18], 0.193. Also, the “glycan array binding signal (z-score)” value in assay [19] is -0.644; in assay [20], -0.275; in assay [21], 5.53; in assay [22] it was 2.8; in assay [23], 6.62; in assay [24], 4.64. In addition, the “glycan array binding signal (z-score)” value in assay [25] is 2.73; in [26], 0.955; in assay [27], 6.38; in [28], 1.84; in assay [29] it was -0.257; in [30] it was 0.113.

B2: TES70 (Toxocara canis), Q9XYV5 (protein)
chain: MISVVLVAIALQISGSYAGACNSINDCGLFETCVNNMCVPDNMGCPMPCQAGQVCVPPNCVAAPAPQPVTTTTAAATTTTSARGRCNANAQCGAFEVCVNGMCQPNNAGCNPPCAANQVCVAPNCVPAPIPPPAQSTTTAPATTRAPPSCPPSWSPFSGHCYYVAVGSFLFNQASDWCTQTNSRPVWFDQSNVGTFGAELYFINVLAASRGVQTYWLGLNRQFGQWVWTNGSPLIFSNWRGSEPDGCCGGNVTCALVNYANPFGQWDDAGCGNIWRNPQGFICKKPLA
Regarding B2, the “glycan array binding signal (z-score)” value in assay [31] was -0.052; in assay [2] it was -0.169; in assay [32] it was 0.002; in [33], 0.229; in assay [34] it was -0.156; in [35], 0.013. Also, the “glycan array binding signal (z-score)” value is -0.137 in assay [36]; 0.672 in [37]; -0.065 in assay [22]; 6.41 in [38]; -0.14 in assay [39]; -0.172 in assay [40].
